# Laboratory results published in PubChem BioAssay AID652154 (Broad Institute, 2013).
# The campaign covered roughly 360,000 compounds. About 4,200 (1.2%) were called active. For the sample, actives were picked, then their nearest neighbours and some compounds at random. Unmarked numbers belong to inactive results.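 The calls were made as follows: active = mean replicate inhibition at least 60% with every replicate also reaching 60%; inconclusive = only one of the two criteria is met; inactive = mean below 60% and not all replicates reaching 60%.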
# Test: inhibitors of PAX8-driven TPO luciferase reporter, primary screen, RMG-I cells, single concentration (AID 652154);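 also: luciferase light reporting Pax8 driven TPO promoter activity; plate controls were median of neutral control wells for no effect and mitoxantrone controls for full effect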
# Conditions: SteadyGlo, 24 h, at 12.6 µM, active compounds read high
row,Structure (SMILES),inhibition
1,Cc1ccc(-c2nc3ccc(Br)cn3c2Cc2ccccc2C(F)(F)F)cc1,-163%
2,O=C(NCc1ccncc1)c1ccc(NS(=O)(=O)c2cccc([N+](=O)[O-])c2)cc1,-1.39%
3,C[C@@H]1CN([C@H](C)CO)C(=O)c2cc(NS(=O)(=O)c3ccccc3)ccc2O[C@H]1CN(C)S(=O)(=O)c1ccc(Cl)cc1,3.11%
4,O=C(c1cccnc1)N1CC[C@H]2[C@H](CO)Nc3ccc(-c4ccc(F)cc4)cc3[C@H]21,1.77%
5,CC(C)NC(=O)N1[C@H](CO)[C@@H]2c3ccccc3N(C(=O)c3ccccc3F)C[C@@H]21,-9.8%
6,Cc1ccc(C)c(S(=O)(=O)N2CCN(c3ncnc4sccc34)CC2)c1,73.6% (active)
7,CCCNC(=O)N1C[C@H]2[C@@H](c3ccccc31)[C@H](CO)N2C(=O)NC(C)C,-13%
8,COCC(=O)Nc1ccc2c(c1)OC[C@H](C)N(C(=O)c1cnccn1)C[C@@H](C)[C@H](OC)CN(C)C2=O,-7.83%
9,COc1cc2c(cc1OC)CN(C(=O)c1cc(S(=O)(=O)N3CCCCC3)ccc1Cl)CC2,-3.73%
10,O=S(=O)(c1ccccc1)N1C[C@@H]2[C@H](c3ccccc31)[C@H](CO)N2Cc1ccccn1,19.7%
11,CCC(=O)Nc1ccc2c(c1)OC[C@@H](C)N(Cc1ccccc1OC)C[C@H](C)[C@H](OC)CN(C)C2=O,-6.79%
12,Cc1ccc(S(=O)(=O)Nc2ccc3c(c2)C(=O)N([C@@H](C)CO)C[C@@H](C)[C@H](CN(C)C(=O)Nc2cccc4ccccc24)OCCCC[C@H](C)O3)cc1,22.8%
13,Cc1ccc(S(=O)(=O)N(C)C[C@@H]2Oc3cc(C4=CCCC4)ccc3S(=O)(=O)N([C@@H](C)CO)C[C@@H]2C)cc1,36.4%
14,C[C@H](CO)N1C[C@H](C)[C@@H](CN(C)CC2CCCCC2)Oc2ccc(NC(=O)Cn3cnnn3)cc2CC1=O,-19.1%
15,C[C@@H]1CCCCO[C@@H](CN(C)Cc2ccc(Cl)c(Cl)c2)[C@H](C)CN([C@@H](C)CO)C(=O)c2cc(NS(C)(=O)=O)ccc2O1,6.58%
16,C[C@H](NC(=O)C[C@H]1CC[C@H]2[C@@H](COC[C@H](O)CN2C(=O)Nc2cc(Cl)cc(Cl)c2)O1)c1ccccc1,3.71%
17,Cc1ccc(S(=O)(=O)Nc2ccc3c(c2)C(=O)N([C@H](C)CO)C[C@H](C)[C@H](CN(C)S(=O)(=O)c2ccc(F)cc2)OCCCC[C@@H](C)O3)cc1,-6.17%
18,CCOC(=O)C1CCN(S(=O)(=O)c2ccc3c(c2)N(C(C)=O)CCO3)CC1,8.01%
19,O=C(CCCO)N/N=C/c1cc(Br)ccc1O,65% (active)
20,C[C@@H]1CN([C@@H](C)CO)C(=O)Cc2cc(NC(=O)Cc3ccccc3)ccc2O[C@@H]1CN(C)Cc1ccc2c(c1)OCO2,13.6%
21,COc1ccc(-c2cc(C(=O)N(C)Cc3ccc(OC)c(OC)c3OC)c3ccccc3n2)cc1OC,27.1%
22,C[C@@H]1CCCCO[C@@H](CN(C)C(=O)Nc2cccc3ccccc23)[C@H](C)CN([C@@H](C)CO)C(=O)c2cc(NS(=O)(=O)c3ccccc3)ccc2O1,22.1%
23,O=C(OCC(=O)N1CCN(C(=O)c2ccco2)CC1)c1c(Cl)cccc1Cl,-6.1%

row,Structure (SMILES),inhibition
1,CCCN1C[C@@H](C)[C@@H](OC)CN(C)C(=O)c2cc(NC(=O)Nc3cccc(F)c3)ccc2OC[C@@H]1C,13.5%
2,Cc1ccc(S(=O)(=O)Nc2ccc3c(c2)C(=O)N([C@@H](C)CO)C[C@@H](C)[C@@H](CN(C)Cc2ccc(C(F)(F)F)cc2)OCCCC[C@@H](C)O3)cc1,105% (active)
3,COc1ccccc1S(=O)(=O)N[C@@H]1CC[C@H](CC(=O)N2CCOCC2)O[C@@H]1CO,3.09%
4,CCC(=O)Nc1ccc2c(c1)OC[C@H](C)N(C(=O)Cc1cccnc1)C[C@@H](C)[C@@H](OC)CN(C)C2=O,19.9%
5,O=C(Cc1c[nH]c2ccccc12)N/N=C/c1cccc(F)c1,73.6% (active)
6,COc1ccc(C(=O)NNC(=O)c2cc(C)[nH]n2)cc1,-12.8%
7,COc1ccc(CN(C)C[C@@H]2OCCCC[C@@H](C)Oc3ccc(NS(=O)(=O)c4ccc(F)cc4)cc3C(=O)N([C@@H](C)CO)C[C@H]2C)cc1,-7.37%
8,COCCSc1nnc(NC(=O)CCS(=O)(=O)Cc2ccccc2)s1,65.7% (active)
9,Cc1cccc(C)c1NC(=O)CCS(=O)(=O)c1cccc2nsnc12,15.3%
10,O=c1cc(O)c(-c2cccc(C(F)(F)F)c2)c(Cl)[nH]1,4.02%
11,COc1cccc(-c2ccc([C@@H]3[C@@H](C#N)N(C(=O)c4ccccn4)[C@H]3CO)cc2)c1,-20.8%
12,C[C@@H]1CCCCO[C@H](CN(C)S(=O)(=O)c2ccc(F)cc2)[C@H](C)CN([C@@H](C)CO)C(=O)c2cc(NS(=O)(=O)c3ccccc3)ccc2O1,3.05%
13,CCCNC(=O)Nc1ccc2c(c1)C(=O)N(C)C[C@@H](OC)[C@H](C)CN(CCC)[C@@H](C)CO2,-1.74%
14,C[C@H]1CCCCO[C@@H](CN(C)C(=O)NC2CCCCC2)[C@@H](C)CN([C@@H](C)CO)C(=O)c2cc(NS(=O)(=O)c3ccc(Cl)cc3)ccc2O1,32.2%
15,C[C@@H]1CN([C@H](C)CO)C(=O)c2cccc(NC(=O)CCCCCC(=O)Nc3ccccc3N)c2O[C@H]1CN(C)Cc1ccc(Oc2ccccc2)cc1,71.9% (active)
16,CN(C)CC#Cc1ccc([C@H]2[C@@H](CO)N(C(=O)C3CCC3)[C@H]2C#N)cc1,3.44%
17,O=C(CCS(=O)(=O)c1ccccc1)Nc1nc2c(s1)CCCC2,51.3%
18,COc1ccc(NC(=O)Nc2ccc3c(c2)C(=O)N([C@@H](C)CO)C[C@H](C)[C@H](CN(C)CC2CCCCC2)O3)cc1,-0.963%
19,Cc1ccc(S(=O)(=O)Nc2ccc3c(c2)CC(=O)N([C@@H](C)CO)C[C@H](C)[C@H](CN(C)Cc2ccccc2)O3)cc1,-12.9%
20,CN(Cc1cccs1)C(=O)CN1C(=O)c2ccccc2S1(=O)=O,-105%
21,COCC(=O)Nc1ccc2c(c1)C(=O)N(C)C[C@@H](OC)[C@H](C)CN(C(=O)c1ccccn1)[C@@H](C)CO2,2.92%
22,COc1cccc(/C=N/Nc2ncc(C(F)(F)F)cc2Cl)c1O,63.6% (active)
23,CS(=O)(=O)N1CC(=O)N2[C@@H](CO)[C@@H](c3ccc(C#CCC4CCCC4)cc3)[C@@H]2C1,0.153%

row,Structure (SMILES),inhibition
1,C[C@@H]1CCCCO[C@@H](CN(C)Cc2ccc(Cl)c(Cl)c2)[C@H](C)CN([C@H](C)CO)C(=O)c2cc(NC(=O)Nc3ccc(F)cc3)ccc2O1,102% (active)
2,C[C@H]1CN([C@@H](C)CO)S(=O)(=O)c2ccc(C#CCN(C)C)cc2O[C@H]1CN(C)C(=O)c1ccccc1F,-3.76%
3,CCOCc1nnc(NC(=O)CCS(=O)(=O)Cc2ccccc2)s1,50.3%
4,C[C@@H]1CCCCO[C@H](CN(C)Cc2ccccc2)[C@H](C)CN([C@@H](C)CO)C(=O)c2cc(NC(=O)Nc3cccc4ccccc34)ccc2O1,21%
5,C[C@@H]1CN([C@H](C)CO)C(=O)c2cc(NC(=O)Nc3ccc(F)cc3)ccc2O[C@@H](C)CCCCO[C@@H]1CN(C)CC1CCCCC1,17%
6,CC(C)NC(=O)Nc1ccc2c(c1)C(=O)N([C@@H](C)CO)C[C@H](C)[C@H](CN(C)C(=O)c1ccccc1)OCCCC[C@@H](C)O2,3.59%
7,C[C@H]1CN([C@@H](C)CO)S(=O)(=O)c2ccc(C3=CCCC3)cc2O[C@H]1CN(C)C(=O)Nc1ccc2c(c1)OCO2,19.4%
8,CCOC(=O)Nc1ccc2c(c1)N(C(=O)CN1CCN3CCCC3C1)c1ccccc1CC2 (centres undefined),-14.6%
9,C[C@@H]1CCCCO[C@H](CN(C)Cc2ccncc2)[C@H](C)CN([C@H](C)CO)C(=O)c2cc(NC(=O)Nc3ccccc3)ccc2O1,18.7%
10,COCC(=O)Nc1ccc2c(c1)C(=O)N(C)C[C@@H](OC)[C@@H](C)CN(C(=O)c1ccccc1)[C@@H](C)CO2,-10.2%
11,Cc1ccc(S(=O)(=O)N(C)C[C@@H]2OCCCC[C@@H](C)Oc3ccc(NS(=O)(=O)c4ccc(F)cc4)cc3C(=O)N([C@H](C)CO)C[C@H]2C)cc1,65.5% (active)
12,C[C@@H]1CCCCO[C@@H](CN(C)C(=O)Nc2ccc(C(F)(F)F)cc2)[C@H](C)CN([C@H](C)CO)C(=O)c2cc(NC(=O)c3ccccc3)ccc2O1,-6.62%
13,OC[C@@H]1[C@@H](c2ccc(-c3ccccc3F)cc2)[C@@H]2CN(Cc3cncnc3)CCCCN12,4.63%
14,CN(C)CC#Cc1ccc([C@@H]2[C@H](CO)N3C(=O)CN(C(=O)Cc4cccnc4)C[C@@H]23)cc1,17.8%
15,CC(C)C#Cc1ccc2c(c1)O[C@@H](CN(C)C(=O)Nc1ccccc1)[C@H](C)CN([C@H](C)CO)S2(=O)=O,15.8%
16,C[C@@H]1CN([C@@H](C)CO)S(=O)(=O)c2ccc(/C=C/c3ccccc3)cc2O[C@H]1CN(C)Cc1cccnc1,68.6% (active)
17,O=C(C[C@@H]1CC[C@@H]2[C@H](COC[C@H](O)CN2C(=O)Nc2cccc(Cl)c2)O1)NCCCN1CCOCC1,-32.8%
18,OC[C@H]1[C@@H](c2ccc(-c3ccccc3F)cc2)[C@@H]2CN(Cc3ccncc3)CCCCN12,17.2%
19,O=C(CC1CC1)N[C@@H]1C[C@@H]2O[C@H](CO)CC[C@@H]2O[C@@H]1CCc1ccc(C#Cc2ccccc2)cc1,-44%
20,CC(C)NC(=O)N(C)C[C@H]1OCCCC[C@H](C)Oc2ccc(NS(=O)(=O)c3cccs3)cc2C(=O)N([C@H](C)CO)C[C@@H]1C,-10.4%
21,Cc1cc(-c2n[nH]c(=S)n2/N=C/C(Br)=C/c2ccccc2)n[nH]1,94% (active)
22,CCOc1ccccc1NC(=O)Cn1nnc(C(=O)NCc2cccs2)c1N,68.5% (active)
23,C[C@@H]1CCCCO[C@@H](CN(C)Cc2ccc3c(c2)OCO3)[C@@H](C)CN([C@@H](C)CO)C(=O)c2cc(NC(=O)Nc3ccccc3)ccc2O1,-0.474%
